Experimental data: PubChem BioAssay (NCI)
Compounds without any hit were thinned out: in the full panel of roughly 83,000, 20% have a hit.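 Negative percent growth values reflect cell death: -40 means 40% of the cells present at the start died, and -100 means all died.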 Unmarked numbers belong to inactive results. Calls of active or inactive are those of the source.

Tested on: HOP-92 NSCLC
Assay: NCI-60 one-dose screen, 48 h (100 = growth as untreated, 0 = no growth, -100 = all killed)
Settings: 10 µM unless noted
Experimental: Growth inhibition of the HOP-92 human Non-Small Cell Lung tumor cell line is measured as a screen for anti-cancer activity. Cells are grown in 96 well plates and exposed to the test compound for 48 hours. Compounds are tested at a single concentration, which is 10^-5 M for most compounds. The reported endpoint is percent growth (GI% or GIPRCNT), where numbers from 0 - 100% represent growth inhibition, and numbers from -100% - 0 represent cell death. For example, a value of 40 represents 60% growth inhibition. A value of 0 means no net growth occurred over the course of the experiment. A value of -40 indicates 40% of cells at the beginning of the experiment died by the end of the experiment. A value of -100 means all cells are dead at the end of the experiment.
NCI-60 Human Tumor Cell Lines Screen was performed using the standard one-dose NCI protocol, which is described in more detail at https://dtp.cancer.gov/discovery_development/nci-60/default.htm.
Compounds with GIPRCNT values below 10 were considered active. Activity score was based on GIPRCNT using the following formula: […]
Score is 0 for GIPRCNT values of 100 or above, 50 for GIPRCNT values of 0, and 100 for GIPRCNT values of -100.

Row | SMILES | growth
1 | C=C1C(=O)O[C@H]2[C@H]1CC/C(COC(=O)C(=O)c1cn(C)c3ccc(OC)cc13)=C\CC[C@@]1(C)O[C@@H]21 | -72.3% (active)
2 | Cn1c(=O)c2[nH]c(NN)nc2n(C)c1=O | 95.7%
3 | CCOc1c(C#N)nnc2c(C#N)c(NC(=O)c3ccccc3)nn12 | 89.3%
4 | Clc1cccc(Cl)c1/C=C/c1cc(/C=C/c2c(Cl)cccc2Cl)[nH]n1 | 102%
5 | C[n+]1cc2c3c(ccc2c2ccc4cc5c(cc4c21)OCO5)OCO3 | -80.6% (active)
6 | COc1ccc(CN2C(=O)C(Cl)=C(Nc3cccc(C(F)(F)F)c3)C2=O)cc1 | -17.2% (active)
7 | N#CC1=C(/N=C/c2ccccc2)Oc2c(ccc3ccccc23)C1c1ccccc1 (stereo not given) | 50.4%
8 | N=C1C(c2nc(-c3ccc(Br)cc3)cs2)=C(O)CN1Cc1cccnc1 | -47.3% (active)
9 | Cc1occc1-c1n[nH]c(=S)n1N1C(=O)CSC1=S | 103%
10 | COc1nc(N(C)O)nc(N(C)O)n1 | 52.8%
11 | CCCCCCCCCOc1c(OC)cc(C2CC(=O)Nc3c2c(C)nn3-c2nc3ccccc3[nH]2)cc1OC (stereo not given) | -23.4% (active)
12 | O=C(N/N=C/C=C/c1ccc([N+](=O)[O-])o1)c1cc2ccccc2cc1O | -47.5% (active)
13 | COc1ccc2occ(C3=C(c4c[nH]c5ccccc45)C(=O)N(O)C3=O)c2c1 | 87.8%
14 | CCCCC1CCCCN1C(=O)OCC (stereo not given) | 88.5%
15 | CC1(C)OC2C(CO[Si](C)(C)C(C)(C)C)OC(n3c(I)c(C#C[Si](C)(C)C)c(=O)[nH]c3=O)C2O1 (stereo not given) | 98.8%
16 | COc1ccc(NC(=O)CSc2nc(C)c(C(C)=O)n2-c2ccc(Cl)cc2)cc1 | 106%
17 | CC(=O)C(C)Cc1cc2c(cc1C)C(C)(C)CCC2(C)C (stereo not given) | 85.7%
18 | C#Cc1cccc(NC(=O)c2ccc(NC(=O)CCl)cc2)c1 | -57.6% [8.25 µM] (active)
19 | CCCCNC(=O)Oc1ccc2c(=O)c3sc4c(=O)c5ccccc5c(=O)c4c3c(=O)c2c1 | -30.4% (active)
20 | COc1ccc(Nc2nnc(SCc3ccccc3F)s2)cc1 | 88.6%

Row | SMILES | growth
21 | COc1ccc(-c2nc3ccc4[nH]ncc4c3c3c2CCCC3)cc1B(O)O | 49.8%
22 | Cc1cc(NCc2cc(Nc3ccnc4cc(Cl)ccc34)ccc2F)nc(N2CCN(C)CC2)n1 | 45.4%
23 | Cc1ccc(Cl)cc1NC(=O)c1cc2ccccc2cc1O | -10.5% (active)
24 | COc1ccc(-c2cc(-c3ccc(Nc4nc(Nc5ccc(Cl)cc5)nc(Nc5ccc(Cl)cc5)n4)cc3)nc(N)c2C#N)cc1 | -53.8% (active)
25 | COC(=O)[C@]12CC[C@@H](C)[C@H](C)[C@@H]1C1=CC[C@@H]3[C@@]4(C)C(C=O)=C[C@@](C)(CO)[C@@H]4[C@H](O)C[C@@]3(C)[C@]1(C)CC2 | -22.8% (active)
26 | CNS(=O)(=O)c1n[nH]nc1-c1cc(C(C)(C)C)c(O)c(C(C)(C)C)c1 | 80.2%
27 | C=C(C)[C@@H]1CC[C@]2(C)[C@H](CC=C3[C@@H]4CC(C)(C)CC[C@]4(C(N)=O)CC[C@]32C)[C@@]1(C)CCC#N | 32%
28 | COc1ccc(C(=NN=C(N)N)c2ccc(OC)cc2)cc1 | 3.59% (active)
29 | CCN1C(=O)N(CC)C2Nn3c(s/c(=C4\C(=O)N(C)c5ccccc54)c3=O)=NC21 (stereo not given) | 75.5%
30 | CCCCCCCCCCCC(c1ccccc1)[N+](C)(C)C (stereo not given) | -16.5% (active)
31 | O=C(Nc1cccc(C(F)(F)F)c1)Nc1cccc(C(F)(F)F)c1 | -16.2% (active)
32 | CCN(CC)CCCNc1ccc(Nc2ccc(OC)cc2)cc1 | 83.6%
33 | O=C(Nc1cccc(Oc2nnc(Cl)c3ccccc23)c1)Nc1ccc(Cl)c(C(F)(F)F)c1 | -38.4% (active)
34 | CN1CCN(C(=O)c2c3c(n4ccccc24)C(=O)c2ncccc2C3=O)CC1 | 85.4%
35 | N#Cc1c2c(nn(-c3ccccc3)c1=O)C(O)=C([N+](=O)[O-])C(c1ccccc1)C2 (stereo not given) | 76%
36 | COc1cccc2c1C(=O)c1c(O)c3c(c(O)c1C2=O)CC(O)(/C(C)=N/NC(=O)CCCCC(=O)N/N=C(\C)C1(O)Cc2c(O)c4c(c(O)c2C(OC2CC(N)C(O)C(C)O2)C1)C(=O)c1c(OC)cccc1C4=O)CC3OC1CC(N)C(O)C(C)O1 (stereo not given) | -50.7% [5 µM] (active)
37 | CC(C)Sc1nc(NNC(N)=S)c(C#N)c(-c2ccc(F)cc2)n1 | 70.2%
38 | CNC(=O)c1cc(Oc2ccc3nc(Nc4ccc(Cl)c(C(F)(F)F)c4)ccc3c2)ccn1 | 59.2%
39 | O=C(CCc1nnc(CN(c2ccccc2)c2ccccc2)o1)c1nc2ccccc2[nH]1 | 60.6%
40 | O=C(NCCc1ccc(O)c(O)c1)C12CC3CC(CC(C3)C1)C2 | 65.5%
